In PubChem BioAssay AID1063 (University of Pittsburgh Molecular Library Screening Center, 2008):
Among all 200,000 compounds or so, about 18,000 (9%) were called active. No stated cut-off is given here; in the data, active means inhibition above about 50%; inactive means the rest. The entries come from a sample that favours actives as a whole.

assay: antileishmanial activity against promastigotes – primary screen (AID 1063); conditions: Leishmania major promastigotes, resazurin fluorescence viability; at 10 µM; stronger effect = higher value;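 further: promastigotes grown with compound for 44 hours at 28 °C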

Row | SMILES | inhibition
1 | CCOc1ccc(NC(=O)CCC(=O)n2nc(C)cc2C)cc1 | -2.57% (inactive)
2 | CC(=O)c1ccc(NC(=S)N(Cc2ccccc2)C(C)C2CC2)cc1 (stereo not drawn) | 11.1% (inactive)
3 | Cc1ccnc(NC(=O)CCC(=O)N(CC(=O)NCCc2ccccc2)Cc2cccs2)c1 | -4.68% (inactive)
4 | CNC(=S)N/N=C/c1ccc(OCc2ccccc2)c(Br)c1 | 1.78% (inactive)
5 | CCC(=O)/C(=C(/O)c1ccccc1)c1nc2ccccc2[nH]1 | -5.9% (inactive)
6 | Cc1noc(/C=C/c2ccco2)c1S(=O)(=O)N1CCC(C(=O)Nc2ccc(Cl)cn2)CC1 | 74.5% (active)
7 | COc1cccc(-n2c(=S)[nH]c3c(oc4ccccc43)c2=O)c1 | -1.14% (inactive)
8 | c1ccc(-c2nc(NCc3ccco3)c3ccccc3n2)cc1 | 66.3% (active)
9 | CN1C(=O)/C(=C\c2cc(Br)cs2)c2ccccc21 | 13.9% (inactive)
10 | COc1ccccc1NC(=O)c1c(Br)cnn1C | -1.37% (inactive)
11 | O=C(O)/C=C/c1cn(-c2ccccc2)nc1-c1cccs1 | -2.18% (inactive)
12 | C=CCN(c1ccc(Cl)cc1)S(=O)(=O)c1cccc(C(=O)OCC(=O)N(C)C)c1 | -0.9% (inactive)
13 | COc1ccc(CN2CCN(Cc3cn(C)nc3-c3ccccc3)CC2CCO)c(C)c1C (stereo not drawn) | -0.96% (inactive)
14 | Cc1ccc(C(=O)O)cc1N1C(=O)CCCC1=O | -2.53% (inactive)
15 | C[C@H](NC(=O)c1ccccc1Cl)C(=O)OCCOc1cccc(Cl)c1 | -6.25% (inactive)
16 | CCC(=O)Nc1ccc(C(=O)N2CCN(C(=O)c3ccco3)CC2)cc1 | 0.95% (inactive)
17 | Cc1onc(C(=O)NCc2ccc(F)cc2)c1[N+](=O)[O-] | -5.34% (inactive)
18 | CCN(CC)CCCNC(=O)c1cc(-c2cccc(Cl)c2)on1 | 87.4% (active)
19 | COc1ccc([N+](=O)[O-])cc1NC(=O)CC1SC(=Nc2cccc(C)c2C)N(/N=C(\C)c2ccc(C)cc2)C1=O (stereo not drawn) | 30.7% (inactive)
20 | CCOc1ccc(NC(=O)CN2CCN(CC(=O)Nc3ccc(OC)cc3)CC2)cc1 | 39.6% (inactive)
21 | COc1ccc(/C=C/C(=O)Nc2ccc3c(c2)OCCO3)cc1OC | 13.8% (inactive)
22 | CC(=O)Nc1ccc(Nc2c3ccccc3nc3ccccc23)cc1 | 101% (active)
23 | CCCS(=O)(=O)N1CCC(CCOc2ccccc2)(C(=O)OCC)CC1 | -1.49% (inactive)
24 | COc1ccc(C2C(C(C)=O)=C(O)C(=O)N2CCc2c[nH]c3ccccc23)cc1 (stereo not drawn) | -4.35% (inactive)

Row | SMILES | inhibition
25 | CCCC(C)C(=O)NCc1ccncc1 (stereo not drawn) | -1.46% (inactive)
26 | Cc1[nH]n(-c2ccc(Cl)cc2)c(=O)c1/C=N/n1c(C)nc2ccccc2c1=O | -14.5% (inactive)
27 | COc1ccccc1CNC(=O)c1cc(=O)c2ccccc2o1 | 15.9% (inactive)
28 | COc1ccc(N2CCN(C(=O)/C(C#N)=C/c3ccccc3)CC2)cc1 | 6.39% (inactive)
29 | Cc1ccccc1-c1nnc(SCC(=O)NCc2ccc3c(c2)OCO3)n1C | -5.07% (inactive)
30 | CC(C)=C1SC(N2CCN(c3cccc(C)c3)CC2)=NC1=O | 1.42% (inactive)
31 | Cc1cc(C)cc(C(=O)N(CCc2ccccc2)C2=CC3CCC(C2)N3C)c1 (stereo not drawn) | 3.61% (inactive)
32 | CCCCC(=O)NNC(=S)NC(=O)C(c1ccccc1)c1ccccc1 | 22.8% (inactive)
33 | Cc1cccc(-n2c(C)cc(/C=N\NC(=O)c3cccs3)c2C)c1 | 17.2% (inactive)
34 | Cc1ccc(-n2[nH]c(C)c(/C=N/NC(=O)c3cccc([N+](=O)[O-])c3)c2=O)cc1C | 96.9% (active)
35 | CNC(=O)c1ccsc1NC(=O)c1ccc(S(=O)(=O)N2CCc3ccccc32)cc1 | 89.2% (active)
36 | CCn1c(NC(=O)c2ccccc2)c(-c2cccs2)c(=O)c2ccccc21 | 0.95% (inactive)
37 | O=C(COC(=O)c1cnccn1)Nc1cccc2ccccc12 | -4.62% (inactive)
38 | CCOc1cc(NC(=S)NCc2ccco2)c(OCC)cc1NC(=O)c1ccco1 | -3.82% (inactive)
39 | Cc1ccc(C)c(S(=O)(=O)N2CCN(CC(=O)Nc3ccc([N+](=O)[O-])cc3)CC2)c1 | 26.5% (inactive)
40 | CC1=NN(c2ccccc2)C(=O)C1C(=O)c1ccc([N+](=O)[O-])cc1 (stereo not drawn) | -7.88% (inactive)
41 | COc1ccc(NC(=S)NC2CCS(=O)(=O)C2)cc1 (stereo not drawn) | 6.02% (inactive)
42 | Cc1ccccc1CN1CCN(CC(=O)NCc2ccccn2)C1=O | -4.22% (inactive)
43 | Cc1nn(CC(=O)Nc2ccc3c(c2)OCO3)c(C)c1[N+](=O)[O-] | 7.29% (inactive)
44 | O=C(CNCc1ccc(Cl)cc1)Nc1cccc(C(=O)O)c1 | 1.28% (inactive)
45 | O=C(c1ccc(C(F)(F)F)cc1)C1CCCN(C(=O)c2csnn2)C1 (stereo not drawn) | -5.59% (inactive)
46 | Cc1cc(C)cc(NC(=S)NCCCN2CCOCC2)c1 | 11.8% (inactive)
47 | CCCCCCCCC(=O)NCCOc1ccccc1 | -9.39% (inactive)
48 | CC(=O)Nc1ccc(NC(=O)CSc2nnc(COc3ccccc3C)n2CC2CCCO2)cc1 (stereo not drawn) | -3.47% (inactive)

Row | SMILES | inhibition
49 | CC(NC(=O)c1ccc(N2CCNCC2)c([N+](=O)[O-])c1)C12CC3CC(CC(C3)C1)C2 (stereo not drawn) | 7.22% (inactive)
50 | Cc1ccc(NC(=O)C(=O)NCC2CCN(C(=O)c3cccc([N+](=O)[O-])c3)CC2)cc1 | 23% (inactive)
51 | O=C(CSc1ccc(-c2ccccc2)nn1)NCC1CCCO1 (stereo not drawn) | -4.19% (inactive)
52 | Cc1cccc(/C=N/NC(=O)CNc2cccc3ccccc23)n1 | 1.6% (inactive)
53 | Cc1cc(C(C)(C)C)cc(S(=O)(=O)Nc2ccc(C(=O)O)cc2)c1C | -3.3% (inactive)
54 | CC(=O)C1C(c2ccc(Cl)cc2)NC(=O)NC1(O)C(F)(F)F (stereo not drawn) | -4.84% (inactive)
55 | COc1ccccc1N1CCN(C(=O)c2cc3c(-c4ccc(Cl)cc4)nn(C)c3s2)CC1 | 60.4% (active)
56 | Cc1cccc2c(=O)n3c(nc12)CCCCC3 | -1.77% (inactive)
57 | CCCCn1c(N)c(N(CC)C(=O)/C=C/c2ccco2)c(=O)[nH]c1=O | -4.32% (inactive)
58 | Cn1c(-c2ccccc2)c[n+]2c1CCCCC2 | 0.17% (inactive)
59 | COc1ccc(C(=O)C2CCCN(Cc3cccn3-c3ccccn3)C2)c(C)c1 (stereo not drawn) | 99.8% (active)
60 | Cc1ccc(N(NC(=O)C(C)(C)O)C(=O)c2ccccc2)cc1C | -3.54% (inactive)
61 | COc1ccc(-c2cc(C(F)(F)F)nc(SCC(=O)Nc3ccc4c(c3)OCO4)n2)cc1OC | 0.67% (inactive)
62 | CCCc1cc(=O)[nH]c(SCC(=O)N2CCN(S(=O)(=O)c3ccc(C)cc3C)CC2)n1 | 63% (active)
63 | O=C(c1ccc2ccccc2n1)N1CCN(c2ccccc2Cl)CC1 | -3.63% (inactive)
64 | O=C(Cn1c(COc2ccccc2)nc2ccccc21)Nc1cc(Cl)c(Cl)cc1Cl | 94.1% (active)
65 | Cc1ccc(C(=O)NCC2CCCO2)o1 (stereo not drawn) | -4.63% (inactive)
66 | CCn1c(CSCc2c(Cl)cccc2Cl)n[nH]c1=S | 81.2% (active)
67 | O=C(Nc1ccc(Cl)cn1)c1ccc2c(c1)OCCO2 | -10.2% (inactive)
68 | O=C(C1=C[C@H](c2ccc(C(F)(F)F)cc2)C[C@H](OCc2ccc(CO)cc2)O1)N1CCN(Cc2ccccc2)CC1 | 25.6% (inactive)
69 | N=c1c2c(-c3ccccc3)c(-c3ccccc3)oc2ncn1Cc1ccco1 | 33.3% (inactive)
70 | CC(C)NC(=O)NC(=O)CSc1nnc(-c2ccccc2F)n1N | -1.13% (inactive)
71 | CN(C)c1ccc(/C=C2\NC(=S)N(Cc3ccccc3)C2=O)cc1 | 96.8% (active)
72 | O=[N+]([O-])c1ccc2[nH]c3c(c2c1)CCCC3O (stereo not drawn) | -1.72% (inactive)

Row | SMILES | inhibition
73 | Cc1ccc(C2CC(c3cccc(C)c3)n3nc(N)nc3N2)cc1 (stereo not drawn) | 67.6% (active)
74 | Cc1ccc(CN2CCN(Cc3ccc4ncccc4c3)CC2CCO)cc1 (stereo not drawn) | 73.7% (active)
75 | COc1ccccc1C(=O)NN1C(=O)C2C3C=CC(O3)C2C1=O (stereo not drawn) | -5.97% (inactive)
76 | Cc1ccc(-c2cc(=O)c3ccc(F)cc3[nH]2)cc1 | 1.73% (inactive)
77 | COc1ccc(C(C[N+](=O)[O-])n2nc(C)cc2C)cc1 (stereo not drawn) | 100% (active)
78 | COc1ccc(Nc2nc(-c3ccccc3)cs2)cc1 | -2.02% (inactive)
79 | CC(=O)NCC(=O)N(Cc1ccco1)C1(C(=O)NC2CCCC2)CCCCC1 | 1.81% (inactive)
80 | Clc1cccc(N=C2NN=C(c3ccc4c(c3)OCCO4)CS2)c1 | 4.41% (inactive)
81 | CSc1cccc(NC(=S)N(Cc2ccccc2)Cc2ccccn2)c1 | 17.4% (inactive)
82 | CCCN(CC(=O)Nc1ccc(C(N)=O)cc1)CC(=O)Nc1ccccc1C | 7.98% (inactive)
83 | CCCCNC(=S)N/N=C1\CCCCc2ccccc21 | 97.5% (active)
84 | CCCCC(=O)Nc1nc(C)c(-c2csc(Nc3ccc(Cl)cc3)n2)s1 | 27% (inactive)
85 | CCO[C@H]1OC(C(=O)Nc2ccccc2)=C[C@@H](C2CC2)[C@@H]1CCCO | 1.1% (inactive)
86 | COc1ccc(CCc2nnc(CCC(=O)NCc3cnn(-c4ccccc4C)c3)o2)cc1 | 6.37% (inactive)
87 | Cc1c(Cl)c([N+](=O)[O-])nn1Cc1ccc(C(=O)N/N=C\c2cc(Cl)ccc2O)o1 | 100% (active)
88 | CC(C)C(c1nnnn1C1CCCC1)N1CCN(c2ccccc2F)CC1 (stereo not drawn) | 33% (inactive)
89 | COc1ccc(CCNC(=O)COC(=O)Cc2cc(OC)c(OC)c(OC)c2)cc1 | -3.11% (inactive)
90 | C=C(C)Cn1c(C)cc(C)c(S(=O)(=O)c2ccccc2C)c1=O | 96% (active)
91 | CCCn1c(=NC(C)=O)c(C(=O)OCC)cc2c(=O)n3ccccc3nc21 | 7.11% (inactive)
92 | Cc1cccc(N(C(=O)c2ccc(CN3CCOCC3)o2)C(C(=O)NC2CCCCC2)c2ccc(F)cc2)c1 (stereo not drawn) | -5.01% (inactive)
93 | CN1C(=O)/C(=C/c2ccco2)SC1=Nc1cccc(C(=O)O)c1 | -6.02% (inactive)
